Hits are enriched below; roughly 32% of the tested compounds scored in any of these assays.
PostGolgi yeast: growth inhibition of a yeast mutant, post-Golgi transport screen. post-Golgi transport phenotypic cell assay. AID 739. actives 0.9% (n = 98,000). inhibition, % at 10 µM;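 further: yeast cells grown in 1536-well plates; yeast grown about 18 h at 30C before absorbance read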
PostGolgi ctrl: yeast control strain growth, post-Golgi counter-screen; inhibition, % at 10 µM; actives 5% (n = 98,000); efflux-deficient yeast background strain, growth absorbance A615, 16 h
CYP2C9 act: activators of human CYP2C9; P11712; recombinant CYP2C9, luciferin-H conversion, luminescence; hits give high values; factor 1 = untreated enzyme, 0 = blocked; activation factor at 5 µM; actives 1.4% (n = 96,000); AID 1024;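 active means activation factor of 2 or more for CYP2C9 at a 5 µM dose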;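 further: 0 = sulfaphenazole-blocked wells and 1 = vehicle-only wells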
Target sequence (P11712 whole entry, looked up): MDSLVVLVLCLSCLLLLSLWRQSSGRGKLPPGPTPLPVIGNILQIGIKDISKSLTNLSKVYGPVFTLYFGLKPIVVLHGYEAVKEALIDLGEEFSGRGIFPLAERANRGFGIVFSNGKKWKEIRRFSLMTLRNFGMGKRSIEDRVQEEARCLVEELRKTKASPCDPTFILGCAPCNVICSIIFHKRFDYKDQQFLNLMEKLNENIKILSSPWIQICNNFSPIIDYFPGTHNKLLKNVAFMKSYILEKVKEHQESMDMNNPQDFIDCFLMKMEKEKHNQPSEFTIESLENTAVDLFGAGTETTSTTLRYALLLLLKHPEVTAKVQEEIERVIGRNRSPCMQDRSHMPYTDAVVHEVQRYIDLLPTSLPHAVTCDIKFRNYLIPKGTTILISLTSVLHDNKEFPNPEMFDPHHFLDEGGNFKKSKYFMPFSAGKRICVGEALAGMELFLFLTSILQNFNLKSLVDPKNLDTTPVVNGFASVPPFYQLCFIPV
CYP2C19 inhib: inhibitors of human CYP2C19. inhibition, % at 5 µM. P33261. actives 21% (n = 96,000). CYP2C19 Supersomes, luciferin-H EGE luminescence, 30 min;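 active means CYP2C19 inhibition above a set limit at 5 µM in the primary screen, cut at about 50% in these data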;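 further: plate controls were negative control wells for no effect and 2.5 mM tranylcypromine positive control for full effect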
CYP2C9 inh: blocks human cytochrome P450 2C9 | CYP2C9 Supersomes, luciferin-H conversion, luminescence | actives 20% (n = 96,000) | AID 777 | P11712 | inhibition, % at 5 µM;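 active means blocking of liver enzyme CYP2C9 beyond about 50% at 5 µM, limit read from the data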
CYP2C19 act: cytochrome P450 2C19 (human) activation; recombinant CYP2C19, luciferin-H EGE luminescence; hits give high values; 0 = fully inhibited enzyme, 1 = untreated enzyme; 96,000 tested, under 10 active; AID 1025; activation factor at 5 µM; P33261;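 active means activation factor of at least 2 at 5 µM in the primary screen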;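 further: 0 = wells with 2.5 mM tranylcypromine and 1 = vehicle-only wells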
* hit, by the source's call; nt = no result given. Unless noted, no stated cut-off is given here; in the data, active means inhibition above about 30%; inactive means the rest.

SMILES | PostGolgi yeast | PostGolgi ctrl | CYP2C9 act | CYP2C19 inhib | CYP2C9 inh | CYP2C19 act
O=C(Cn1nc(-c2cccc([N+](=O)[O-])c2)c2ccccc2c1=O)Nc1cccnc1 | 0.5 | 6.8 | 0.2 | -0.5 | 75.4* | 1
Cc1ccc(S(=O)(=O)N2CCCSCC2)cc1 | 2.9 | 12.2 | 1.5 | 17.2 | -52.4 | 0.8
CCCn1nc(C(=O)NCCc2ccc(S(N)(=O)=O)cc2)c2ccccc2c1=O | -2.9 | 10.9 | 0.6 | -14.3 | 35.9 | 1.1
COc1cc(NC(=O)C(C)Oc2ccccc2)cc(OC)c1 (stereo not drawn) | 4.1 | -2.6 | 0.2 | 85.5* | 79.2* | 0.1
Cc1cc(C)nc(NC2=NC3CCCCC3N2)n1 (stereo not drawn) | -4.3 | 6.8 | 1 | -1.3 | 1.3 | 1
COc1cc(NC(=O)c2ccccc2Cl)c(OC)cc1NC(=O)CN1CCOCC1 | 8.8 | -2.2 | 0.6 | 13.1 | 44.7 | 0.9
COc1ccccc1C1(CC(=O)N2CCOCC2)CCOC(C(C)C)C1 (stereo not drawn) | -12.9 | 5.1 | 0.9 | 36.6 | 9.9 | 0.6
Cc1cc(OC2CCCCC2)nc(-c2ccccc2O)n1 | -2.6 | -5.1 | 0.7 | 2.0 | 34.5 | 1
O=C1c2cnccc2CN1Cc1ccccc1 | -3.8 | 2.3 | 1.1 | -4.3 | -10.0 | 1
Cn1c(C(=O)O)c(CC(=O)Nc2ccccc2F)c2ccccc21 | 1.4 | 12.2 | 0.1 | 59.4* | 93.0* | 0.4
CCOC(=O)Cn1c(=O)oc2cc(S(=O)(=O)NCc3cccs3)ccc21 | 6.7 | 2.5 | 0.7 | 14.5 | 29.8 | 0.9
CC(NC(=O)c1ccco1)C(c1cccs1)N1CCN(c2ccccc2)CC1 (stereo not drawn) | -7.6 | 3.7 | 0.7 | 55.8* | 25.1 | 0.4
COCCNC(=O)c1cc2c(=O)n(C)c3ccccc3c2n1C | -8.4 | -0.8 | 1.3 | -10.6 | -29.1 | 1.1
Cn1c(=O)c(C(=O)CSc2nncs2)c(N)n(Cc2ccccc2)c1=O | 6.1 | 16.6 | 0.4 | 90.7* | 62.1* | 0.1
COc1ccc2sc(N3C(=O)C4CC=C(C)CC4C3=O)nc2c1 (stereo not drawn) | 1.6 | 12.6 | 0.2 | 61.0* | 79.7* | 0.4
Cc1ccc(N(CC(=O)NCCSCc2ccco2)S(=O)(=O)c2ccc(C)cc2)cc1 | -3.0 | 15.9 | 0.1 | 70.9* | 87.9* | 0.3
COc1ccccc1-c1noc(CCC(=O)Nc2ccccc2Cl)n1 | 8.1 | -3.2 | 0.7 | 78.8* | 33.4 | 0.2
CCN1CCN(Cc2ccc3c(c2)Cc2ccccc2-3)CC1 | nt | nt | 1.1 | -7.5 | -10.9 | 1.1
CCOc1ccc2ccccc2c1C(=O)Nc1cc(=O)n(C)c(=O)n1C | 3.2 | 11.1 | nt | nt | nt | nt
Clc1ccc(OCCn2ccnc2)c(Cl)c1 | -3.7 | 1.1 | 0 | 95.1* | 96.3* | 0
CCOCCCNC(=O)c1ccc(N(C)S(=O)(=O)c2ccc(OC)cc2)cc1 | 17.0 | 8.2 | 0.2 | 19.1 | 78.1* | 0.8
CC1=CC(C)(C)N2C(=O)C3(C(C#N)=C(N)Oc4cc(O)ccc43)c3cccc1c32 (stereo not drawn) | -0.3 | 3.3 | 0.5 | 31.8 | 51.0* | 0.7
Cc1ccnc(SCc2nc3ccccc3s2)n1 | 1.3 | -3.0 | 0.7 | 92.5* | 25.8 | 0.1
CCOc1ccccc1NC(=O)COn1nnc2ccc(Cl)cc21 | -4.0 | 20.5 | 1.3 | 56.4* | -26.4 | 0.4
O=C(O)CNC(=O)CCN1C(=O)c2ccccc2C1=O | -6.9 | 13.7 | 1.2 | -3.6 | -23.4 | 1
SMILES | PostGolgi yeast | PostGolgi ctrl | CYP2C9 act | CYP2C19 inhib | CYP2C9 inh | CYP2C19 act
Cc1ccc(-c2[nH]c3ccccc3c2C(C[N+](=O)[O-])c2ccco2)cc1 (stereo not drawn) | 3.2 | 30.2* | 1 | -10.7 | 0.6 | 1.1
CN(C)c1cccc(NC(=O)Cc2ccc(F)cc2)c1 | 6.6 | 7.7 | 0.4 | 98.0* | 61.8* | 0
Cn1nc(CC(=O)NCCN2C(=O)CSC2=O)c2ccccc2c1=O | -6.9 | -5.9 | 1.2 | 70.4* | -15.1 | 0.3
COc1ccc(OCc2nn3c(-c4cccc(OC)c4)nnc3s2)cc1 | -13.5 | 13.6 | 0.7 | 50.9* | 34.1 | 0.5
Cc1cccc(-n2c(CCn3nc(C)c([N+](=O)[O-])c3C)n[nH]c2=S)c1 | -4.2 | 13.5 | 0.7 | 7.6 | 26.3 | 0.9
c1ccc(-c2nn3nnnc3c3ccccc23)cc1 | -8.0 | -3.4 | 1.2 | 51.5* | -18.4 | 0.5
Cc1ccn(-c2ccc([N+](=O)[O-])cc2)n1 | 2.7 | 3.7 | 0.8 | 39.3 | 18.7 | 0.6
OC(CNc1ccccc1)COc1ccc(OCC(O)CNc2ccccc2)cc1 (stereo not drawn) | -5.0 | 10.7 | 0.3 | 12.8 | 66.9* | 0.9
Nc1n[nH]c2c1C1(CCCC1)Cc1ccccc1-2 | -3.0 | 17.9 | 1.1 | 13.1 | -6.9 | 0.9
Cc1nn2cc(-c3ccc(-c4ccccc4)cc3)nc2s1 | 3.5 | 11.8 | 1 | 4.3 | 4.9 | 1
O=C1C2=C(NC(=S)NC2c2ccc(Cl)cc2)NC(c2ccc(Cl)cc2)N1c1ccc(Cl)cc1 (stereo not drawn) | 3.8 | 3.9 | 0.7 | 36.3 | 27.1 | 0.6
COc1ccc2c(c1)C(=NO)c1cc(OC)ccc1-2 | -7.1 | 46.4* | 0 | 5.2 | 96.3* | 0.9
Cc1cccc(NC(=S)NCC2CCCO2)c1 (stereo not drawn) | -6.7 | -2.4 | 1.2 | -11.5 | -19.9 | 1.1
O=C(CC(C(=O)O)N1CCOCC1)Nc1ccc(Cl)cc1 (stereo not drawn) | -0.3 | -6.7 | 1.3 | -11.7 | -27.8 | 1.1
O=C(NCCN1CCCC1)C1(S(=O)(=O)c2ccc(Cl)cc2)CC1 | 8.9 | 37.9* | 1.1 | 8.2 | -9.1 | 0.9
CCOC(=O)COc1ccc2c(c1)C(=O)CC(C)(c1cccnc1)O2 (stereo not drawn) | 3.5 | 42.2* | 1 | -1.6 | 4.3 | 1
CC(=O)N1CCc2cc(S(=O)(=O)NC(CC(C)C)C(=O)N3CCc4ccccc4C3)ccc21 (stereo not drawn) | -0.6 | 4.3 | 0.6 | 28.5 | 42.6 | 0.7
O=C(CN1C(=O)C2CC=CCC2C1=O)Nc1ccc(S(=O)(=O)NC2=NCCCCC2)cc1 (stereo not drawn) | -1.4 | 22.5 | 0.9 | -11.9 | 5.0 | 1.1
CC(=O)c1cccc(NC(=O)c2ccc(S(=O)(=O)N3CCCCC3)cc2)c1 | -11.3 | -1.5 | 1.1 | -1.4 | -7.5 | 1
COC(=O)CSc1nc(C)cc(Oc2ccccc2)n1 | 6.0 | -1.2 | 0.6 | 86.3* | 38.1 | 0.1
O=C(NCc1ccccn1)C1CC(c2ccc(Cl)c(Cl)c2)=NO1 (stereo not drawn) | 4.5 | -1.0 | 1.1 | 24.4 | -6.2 | 0.8
CCNC(=O)NCCc1c[nH]c2ccc(Cl)cc12 | 5.7 | -2.1 | 0.6 | 78.1* | 44.4 | 0.2
COc1ccc2c(c1)c1ncn(CCCN3CCOCC3)c(=O)c1n2C | 3.7 | 4.1 | 0.9 | 26.8 | 11.3 | 0.7
Cc1cc(C(=O)Cn2nnc3ccccc3c2=O)c(C)n1Cc1cccs1 | -4.3 | 7.1 | 0.3 | 97.3* | 71.1* | 0
Cc1cccc(CN2C(=O)CCSc3ccc(Cl)cc32)c1 | 7.8 | 27.6 | 0.7 | 67.1* | 32.0 | 0.3

Screens as filed in PubChem.
